# About 7,900 targets were measured; listed, in parts, are those with a hit and a random draw of the rest. About 0.6% of all pairs of compound and target were hits.
# Compound: CC1=C(C(CC(=O)N1)C2=CC=C(C=C2)C(F)(F)F)C(=O)NC3=C(C=C4C(=C3)C=NN4)F
# Test: log2 fold change, soluble protein after heating vs DMSO (PISA); higher = thermal stabilisation; K562 cells, 10 uM, 30 min; active = over 0.2 and 3.5 SD of the protein, either way, in both replicates (recomputed)
# In short: (§1)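 Soluble protein was quantified by TMTpro 16plex LC-MS/MS after channel sums were equalised. It was obtained as the supernatant after 21,000xg for 90 min from pooled aliquots of K562 cells (2×10^6 cells/mL, 10 μM compound, 30 min) heated for 3 min across 48°C-58°C and extracted in PBS with 0.5% NP-40 at 4°C. Thermal stability values are relative to control samples and come from duplicates. They are given as log2 fold changes.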
# Chain of UniProt O43824 (O43824 whole entry, looked up): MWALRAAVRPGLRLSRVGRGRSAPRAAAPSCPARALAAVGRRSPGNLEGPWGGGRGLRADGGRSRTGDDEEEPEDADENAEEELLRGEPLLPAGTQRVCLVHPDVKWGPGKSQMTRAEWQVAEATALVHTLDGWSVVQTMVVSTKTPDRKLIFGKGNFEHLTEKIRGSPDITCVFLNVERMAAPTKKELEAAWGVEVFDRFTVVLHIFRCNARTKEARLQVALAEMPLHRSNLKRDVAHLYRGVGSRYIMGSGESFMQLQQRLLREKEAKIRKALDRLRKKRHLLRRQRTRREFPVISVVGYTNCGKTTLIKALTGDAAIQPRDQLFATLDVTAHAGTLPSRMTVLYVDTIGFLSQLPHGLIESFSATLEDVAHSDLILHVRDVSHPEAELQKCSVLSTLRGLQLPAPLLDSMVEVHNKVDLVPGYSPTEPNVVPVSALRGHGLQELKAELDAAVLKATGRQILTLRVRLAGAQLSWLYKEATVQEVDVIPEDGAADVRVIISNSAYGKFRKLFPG
# Chain of UniProt Q00688 (Q00688 whole entry, looked up): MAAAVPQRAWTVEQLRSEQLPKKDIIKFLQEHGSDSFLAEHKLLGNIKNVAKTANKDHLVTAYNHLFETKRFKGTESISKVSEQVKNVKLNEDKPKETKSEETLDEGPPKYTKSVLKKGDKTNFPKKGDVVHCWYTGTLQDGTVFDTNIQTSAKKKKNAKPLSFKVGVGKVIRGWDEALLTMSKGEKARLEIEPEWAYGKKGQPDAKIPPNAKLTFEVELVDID
# Chain of UniProt P55084 (P55084 whole entry, looked up): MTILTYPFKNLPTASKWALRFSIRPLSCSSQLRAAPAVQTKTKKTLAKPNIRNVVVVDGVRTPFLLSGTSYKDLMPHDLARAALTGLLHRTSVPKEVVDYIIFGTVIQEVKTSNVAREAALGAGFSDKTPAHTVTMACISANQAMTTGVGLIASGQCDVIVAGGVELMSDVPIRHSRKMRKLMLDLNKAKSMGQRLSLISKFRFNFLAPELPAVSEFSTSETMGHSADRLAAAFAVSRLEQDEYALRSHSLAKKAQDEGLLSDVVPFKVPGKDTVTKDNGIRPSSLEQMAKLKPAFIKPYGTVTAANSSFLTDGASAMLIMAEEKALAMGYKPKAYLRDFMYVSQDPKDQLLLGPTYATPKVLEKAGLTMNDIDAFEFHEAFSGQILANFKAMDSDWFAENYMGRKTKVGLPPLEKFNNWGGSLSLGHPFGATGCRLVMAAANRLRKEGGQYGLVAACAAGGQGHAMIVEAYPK
# Chain of UniProt Q9BXW9 (Q9BXW9 whole entry, looked up): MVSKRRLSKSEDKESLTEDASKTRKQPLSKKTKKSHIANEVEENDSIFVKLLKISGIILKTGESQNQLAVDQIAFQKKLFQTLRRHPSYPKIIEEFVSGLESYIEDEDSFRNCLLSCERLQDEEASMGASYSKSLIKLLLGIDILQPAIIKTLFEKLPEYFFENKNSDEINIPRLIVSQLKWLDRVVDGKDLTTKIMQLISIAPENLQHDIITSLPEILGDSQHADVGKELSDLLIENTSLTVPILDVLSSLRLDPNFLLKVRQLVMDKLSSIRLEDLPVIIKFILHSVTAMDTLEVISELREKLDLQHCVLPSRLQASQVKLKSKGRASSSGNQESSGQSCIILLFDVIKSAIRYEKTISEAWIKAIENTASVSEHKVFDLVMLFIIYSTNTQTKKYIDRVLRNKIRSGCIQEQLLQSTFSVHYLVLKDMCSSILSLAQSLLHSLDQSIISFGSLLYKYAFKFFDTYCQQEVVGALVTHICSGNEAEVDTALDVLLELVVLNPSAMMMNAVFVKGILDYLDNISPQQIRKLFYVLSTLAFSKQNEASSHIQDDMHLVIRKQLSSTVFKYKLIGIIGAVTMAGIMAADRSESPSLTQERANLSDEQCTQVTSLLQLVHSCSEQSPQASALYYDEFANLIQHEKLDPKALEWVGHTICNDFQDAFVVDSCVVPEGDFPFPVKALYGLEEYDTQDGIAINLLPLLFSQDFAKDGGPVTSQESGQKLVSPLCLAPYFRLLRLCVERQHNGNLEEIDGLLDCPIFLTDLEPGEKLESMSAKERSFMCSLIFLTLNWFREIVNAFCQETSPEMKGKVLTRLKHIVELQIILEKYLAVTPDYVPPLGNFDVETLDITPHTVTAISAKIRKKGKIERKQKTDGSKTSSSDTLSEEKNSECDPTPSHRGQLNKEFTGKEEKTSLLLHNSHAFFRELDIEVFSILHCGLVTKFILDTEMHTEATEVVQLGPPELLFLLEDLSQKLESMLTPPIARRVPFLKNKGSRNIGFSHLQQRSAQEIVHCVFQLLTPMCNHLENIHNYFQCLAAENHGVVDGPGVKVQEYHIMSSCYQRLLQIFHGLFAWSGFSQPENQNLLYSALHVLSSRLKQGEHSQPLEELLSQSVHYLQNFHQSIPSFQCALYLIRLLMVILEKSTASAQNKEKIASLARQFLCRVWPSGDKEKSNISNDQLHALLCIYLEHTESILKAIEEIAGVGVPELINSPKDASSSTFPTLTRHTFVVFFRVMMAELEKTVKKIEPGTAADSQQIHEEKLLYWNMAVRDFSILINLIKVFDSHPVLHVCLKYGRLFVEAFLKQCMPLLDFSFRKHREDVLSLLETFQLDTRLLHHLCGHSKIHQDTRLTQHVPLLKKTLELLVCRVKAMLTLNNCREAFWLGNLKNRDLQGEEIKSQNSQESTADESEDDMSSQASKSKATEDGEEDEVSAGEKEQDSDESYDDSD
# Chain of UniProt Q8IWJ2 (Q8IWJ2 whole entry, looked up): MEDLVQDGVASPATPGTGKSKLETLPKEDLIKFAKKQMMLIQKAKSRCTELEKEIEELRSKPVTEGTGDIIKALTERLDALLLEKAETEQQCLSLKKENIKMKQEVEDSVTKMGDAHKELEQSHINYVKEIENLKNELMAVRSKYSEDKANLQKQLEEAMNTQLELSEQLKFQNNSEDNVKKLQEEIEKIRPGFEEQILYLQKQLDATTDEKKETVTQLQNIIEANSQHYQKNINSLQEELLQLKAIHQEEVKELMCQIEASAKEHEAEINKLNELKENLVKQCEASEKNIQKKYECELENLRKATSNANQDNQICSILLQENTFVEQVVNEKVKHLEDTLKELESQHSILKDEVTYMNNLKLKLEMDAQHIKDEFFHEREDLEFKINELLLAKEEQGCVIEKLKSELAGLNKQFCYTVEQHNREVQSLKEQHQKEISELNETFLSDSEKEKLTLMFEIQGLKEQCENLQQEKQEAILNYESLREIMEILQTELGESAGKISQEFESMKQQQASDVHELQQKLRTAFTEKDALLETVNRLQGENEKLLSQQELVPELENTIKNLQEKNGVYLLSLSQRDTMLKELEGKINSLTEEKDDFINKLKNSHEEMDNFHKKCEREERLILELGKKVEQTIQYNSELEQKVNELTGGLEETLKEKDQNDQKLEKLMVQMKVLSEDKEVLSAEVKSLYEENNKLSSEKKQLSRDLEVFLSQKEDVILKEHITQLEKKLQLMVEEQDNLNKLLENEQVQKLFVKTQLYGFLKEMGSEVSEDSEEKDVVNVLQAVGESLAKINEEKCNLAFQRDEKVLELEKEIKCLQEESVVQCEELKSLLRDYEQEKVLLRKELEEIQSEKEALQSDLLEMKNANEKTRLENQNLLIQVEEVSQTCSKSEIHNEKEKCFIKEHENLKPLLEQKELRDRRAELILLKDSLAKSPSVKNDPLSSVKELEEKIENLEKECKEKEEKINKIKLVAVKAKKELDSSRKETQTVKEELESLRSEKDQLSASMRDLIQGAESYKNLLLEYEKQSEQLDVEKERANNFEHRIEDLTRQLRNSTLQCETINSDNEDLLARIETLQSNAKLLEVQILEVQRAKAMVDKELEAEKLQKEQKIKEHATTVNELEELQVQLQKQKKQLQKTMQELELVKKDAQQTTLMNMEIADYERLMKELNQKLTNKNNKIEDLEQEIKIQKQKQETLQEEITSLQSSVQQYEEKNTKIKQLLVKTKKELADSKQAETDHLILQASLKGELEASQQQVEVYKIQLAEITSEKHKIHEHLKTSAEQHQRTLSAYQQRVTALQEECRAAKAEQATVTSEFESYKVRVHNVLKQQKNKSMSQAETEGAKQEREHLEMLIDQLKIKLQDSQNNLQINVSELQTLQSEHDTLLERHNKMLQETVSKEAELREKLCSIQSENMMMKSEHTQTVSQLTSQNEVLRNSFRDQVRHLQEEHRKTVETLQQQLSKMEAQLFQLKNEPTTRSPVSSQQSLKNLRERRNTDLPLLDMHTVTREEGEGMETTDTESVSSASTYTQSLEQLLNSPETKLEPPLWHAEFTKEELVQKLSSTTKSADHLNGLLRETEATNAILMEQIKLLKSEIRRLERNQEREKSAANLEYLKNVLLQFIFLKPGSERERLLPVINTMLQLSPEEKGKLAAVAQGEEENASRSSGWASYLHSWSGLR
# Chain of UniProt P78417 (P78417 whole entry, looked up): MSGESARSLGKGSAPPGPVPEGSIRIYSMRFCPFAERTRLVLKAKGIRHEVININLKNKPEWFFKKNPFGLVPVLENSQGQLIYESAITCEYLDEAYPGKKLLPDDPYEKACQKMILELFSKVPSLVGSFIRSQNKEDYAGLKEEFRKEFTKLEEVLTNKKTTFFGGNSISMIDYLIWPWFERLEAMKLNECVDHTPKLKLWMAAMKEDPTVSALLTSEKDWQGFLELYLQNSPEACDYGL
# Chain of UniProt Q9NZC3 (Q9NZC3 whole entry, looked up): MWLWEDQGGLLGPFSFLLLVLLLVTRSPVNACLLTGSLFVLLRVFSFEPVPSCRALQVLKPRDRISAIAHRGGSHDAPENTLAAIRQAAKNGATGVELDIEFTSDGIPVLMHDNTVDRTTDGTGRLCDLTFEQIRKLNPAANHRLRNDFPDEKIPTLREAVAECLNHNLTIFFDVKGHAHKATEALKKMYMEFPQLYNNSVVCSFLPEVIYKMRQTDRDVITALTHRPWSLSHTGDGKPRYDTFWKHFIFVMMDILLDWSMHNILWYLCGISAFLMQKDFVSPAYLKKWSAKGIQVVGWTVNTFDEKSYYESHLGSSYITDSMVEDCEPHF
# Chain of UniProt Q96HJ9 (Q96HJ9 whole entry, looked up): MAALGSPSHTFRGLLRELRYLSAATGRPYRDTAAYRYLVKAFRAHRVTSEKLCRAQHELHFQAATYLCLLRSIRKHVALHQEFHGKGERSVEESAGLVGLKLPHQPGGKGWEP
row,Target,log2 fold change
1,FKBP3 (UniProt Q00688),-0.033 (inactive)
2,GPX4 (UniProt P36969),0.002 (inactive)
3,HEXA (UniProt P06865),-0.003 (inactive)
4,HECTD1 (UniProt Q9ULT8),0.026 (inactive)
5,GLUD2 (UniProt P49448),-0.098 (inactive)
6,GBF1 (UniProt Q92538),-0.016 (inactive)
7,HIKESHI (UniProt Q53FT3),-0.043 (inactive)
8,HBZ (UniProt P02008),0.004 (inactive)
9,HIP1 (UniProt O00291),0.074 (inactive)
10,HADHB (UniProt P55084),-0.147 (inactive)
11,GTPBP6 (UniProt O43824),0.112 (inactive)
12,GOLPH3 (UniProt Q9H4A6),0 (inactive)
13,GSTO1 (UniProt P78417),0.021 (inactive)
14,GYG1 (UniProt P46976),0.03 (inactive)
15,ICMT (UniProt O60725),-0.171 (inactive)
16,FANCD2 isoform 1 (UniProt Q9BXW9),0.002 (inactive)
17,GMEB1 (UniProt Q9Y692),0.011 (inactive)

row,Target,log2 fold change
1,GALNT2 (UniProt Q10471),-0.028 (inactive)
2,GCC2 (UniProt Q8IWJ2),0.085 (inactive)
3,HAX1 (UniProt O00165),0.047 (inactive)
4,GGT7 (UniProt Q9UJ14),-0.015 (inactive)
5,HDAC7 isoform 5 (UniProt Q8WUI4),0.029 (inactive)
6,HSPA8 (UniProt E9PK54),0.017 (inactive)
7,HIST2H3A (UniProt Q71DI3),0.002 (inactive)
8,FLNA (UniProt P21333),-0.017 (inactive)
9,H2AFX (UniProt P16104),-0.019 (inactive)
10,GTF2A1 (UniProt P52655),0.014 (inactive)
11,GATA1 (UniProt P15976),0.081 (inactive)
12,GALNT1 (UniProt Q10472),-0.001 (inactive)
13,FMC1 (UniProt Q96HJ9),-0.041 (inactive)
14,GDE1 (UniProt Q9NZC3),0.106 (inactive)
15,IDH3A (UniProt P50213),0.008 (inactive)
16,FARS2 (UniProt O95363),-0.003 (inactive)
17,FYB1 isoform 3 (UniProt O15117),-0.075 (inactive)

# Compound: CC1=C(C2=C(C=C1)C(=O)C3=CC=CC=C3N2CCCN)C
# Test: as above
# In short: as §1
row,Target,log2 fold change
1,FKBP3 (UniProt Q00688),-0.004 (inactive)
2,GPX4 (UniProt P36969),0.02 (inactive)
3,HEXA (UniProt P06865),-0.05 (inactive)
4,HECTD1 (UniProt Q9ULT8),-0.158 (inactive)
5,GLUD2 (UniProt P49448),0.127 (inactive)
6,GBF1 (UniProt Q92538),0.007 (inactive)
7,HIKESHI (UniProt Q53FT3),0.061 (inactive)
8,HBZ (UniProt P02008),0.088 (inactive)
9,HIP1 (UniProt O00291),0.038 (inactive)
10,HADHB (UniProt P55084),0.104 (inactive)
11,GTPBP6 (UniProt O43824),0.013 (inactive)
12,GOLPH3 (UniProt Q9H4A6),-0.028 (inactive)
13,GSTO1 (UniProt P78417),0.021 (inactive)
14,GYG1 (UniProt P46976),0.035 (inactive)
15,ICMT (UniProt O60725),0.147 (inactive)
16,FANCD2 isoform 1 (UniProt Q9BXW9),-0.369 (active)
17,GMEB1 (UniProt Q9Y692),-0.297 (active)

row,Target,log2 fold change
1,GALNT2 (UniProt Q10471),0.007 (inactive)
2,GCC2 (UniProt Q8IWJ2),-0.091 (inactive)
3,HAX1 (UniProt O00165),0.065 (inactive)
4,GGT7 (UniProt Q9UJ14),-0.031 (inactive)
5,HDAC7 isoform 5 (UniProt Q8WUI4),0.065 (inactive)
6,HSPA8 (UniProt E9PK54),-0.262 (inactive)
7,HIST2H3A (UniProt Q71DI3),0.727 (inactive)
8,FLNA (UniProt P21333),-0.027 (inactive)
9,H2AFX (UniProt P16104),1.02 (active)
10,GTF2A1 (UniProt P52655),-0.415 (active)
11,GATA1 (UniProt P15976),-0.368 (active)
12,GALNT1 (UniProt Q10472),0.021 (inactive)
13,FMC1 (UniProt Q96HJ9),0.02 (inactive)
14,GDE1 (UniProt Q9NZC3),0.266 (inactive)
15,IDH3A (UniProt P50213),0.015 (inactive)
16,FARS2 (UniProt O95363),-0.018 (inactive)
17,FYB1 isoform 3 (UniProt O15117),0.129 (inactive)

# Reference: the supplement of paper PMC10849652
